# Reference: PubChem BioAssay (NCATS)
# Results filed as inconclusive are left out. Entries that show only a call come without a potency. Activity calls are given as the source filed them. Calls follow the shape of the dose curve; as a rule, active = well fitted inhibition curve with a large enough effect; inconclusive = small, poorly fitted or top-dose-only effect; inactive = no such curve, though single readings can be large or run the other way.
# Assay: qHTS for Inhibitors of the Aldehyde Dehydrogenase Family (ALDH1A2, ALDH1A3, ALDH2, ALDH3A1) (AID 2061307); also: nearly all actives have a fitted effect of over 50% in size; as to potency: test system not described further here
# Conditions: ALDH inhibition qHTS; series mostly up to 50.3 µM
# Potency is read from the fitted curve at half-maximal effect.
row,SMILES,Potency
1,O=C(Nc1cccc(C(F)(F)F)c1)c1ccccc1NCc1cccc(C(F)(F)F)c1,inactive
2,COc1ccc(C(=O)O/N=C(\N)c2ccccn2)cc1,0.538 µM (active)
3,Clc1ccc(-c2noc3ncnc(N4CCCCC4)c23)cc1,11.3 µM (active)
4,CC1(C)c2nc(-c3ccc(F)cc3)c(Nc3ccc(F)cc3)n2CCN1C(=O)CN,inactive
5,COc1ccccc1-c1noc(CNc2cccc(C#N)c2)n1,inactive
6,NCC(=O)Nc1cccc(-c2nn3c(=O)cc(N4CCNCC4)nc3s2)c1,inactive
7,Cc1csc(-c2cc(-c3c(Cc4ccc(S(N)(=O)=O)c(F)c4)c(CC4CC4)nn3-c3nc(C(=O)O)cs3)ccc2F)c1,12.7 µM (active)
8,COc1ccc(-n2ccc(CNc3cccc(F)c3C#N)n2)cc1,inactive
9,N#Cc1ccsc1NC(=O)c1ccn(-c2ccccc2F)n1,1 µM (active)
10,CCc1ccc(NC(=O)Cn2c(=O)n(-c3ccccc3)c(=O)c3ccc(C(=O)NCc4ccc5c(c4)OCO5)cc32)cc1,inactive
11,Cc1cc(Cl)ccc1-n1c(CCC(=O)O)ccc1-c1cccs1,12.7 µM (active)
12,Cc1ccc2nc(Nc3ccc(C(=O)O)cc3)[nH]c2c1,12 µM (active)
13,Cc1noc(C)c1-c1cncc(C(=O)NCc2cccnc2)c1,inactive
14,Cc1c(P(=S)(c2ccccc2)c2ccccc2)[n+]2ccccc2n1C/C=C/c1ccc(Cl)cc1,inactive
15,CCOc1ccc(CCNC(=O)c2cc3occc3[nH]2)cc1OCC,inactive
16,c1ccc(CCN(Cc2ccccc2)C2CCN(C3CCCCC3)CC2)cc1,7.94 µM (active)
17,Clc1ccc(Cn2cnc3ccccc32)cc1,14.1 µM (active)
18,O=C(Nc1ncccc1O)c1ccc(S(=O)(=O)Nc2ccccc2)cc1,inactive
19,O=C(O)c1ccc(-n2[nH]c(-c3ccccc3)cc2=O)cc1,8.91 µM (active)
20,O=C(Nc1nncs1)c1ccn(-c2ccc(F)cc2)n1,inactive

row,SMILES,Potency
1,O=C(Nc1ncc(Cc2ccc(C(F)(F)F)cc2)s1)C1CCC(c2ccccc2)CC1 (stereo not given),inactive
2,Cn1c(C(=O)Nc2cccc(Cl)c2)cc2c(=O)n(C)c3ccccc3c21,inactive
3,CCc1cccc(CC)c1-n1c(C)c(C(=O)NC2CC2)cc(-c2nc(-c3ccc(Cl)cc3)cs2)c1=O,inactive
4,Cc1ccc(NC(=O)c2cc(-c3cccs3)on2)cc1C,inactive
5,CCOc1ccc(NC(=O)c2ccc(NC(=O)CN3C(=O)N(C)C4(CCCCC4)C3=O)cc2)cc1,7.08 µM (active)
6,Cc1ccc(NC(=O)Cc2c(C)nn(C)c2C)cc1F,10 µM (active)
7,CC(=O)Nc1ccc(OCc2cn(CC(=O)c3ccc(O)cc3)nn2)cc1,inactive
8,Fc1ccc(Cn2cnc3ccccc32)cc1Cl,8.96 µM (active)
9,O=C1c2ccccc2-c2nnc(-c3ccccc3Cl)cc21,inactive
10,CC/C=C\C/C=C\C/C=C\C/C=C\C/C=C\C/C=C\CCC(=O)NCCN(C)C,inactive
11,O=C(Nc1ccccc1F)c1nc(S(=O)(=O)Cc2ccccc2F)ncc1Cl,3.16 µM (active)
12,O=C(NC1CCCN(Cc2ccccc2)C1)c1ccc(-c2cccc([N+](=O)[O-])c2)o1 (stereo not given),14.1 µM (active)
13,O=C(c1cccc(F)c1)N1CCCC2(CCN(C(c3ccccc3)c3ccccc3)C2)C1 (stereo not given),inactive
14,CCOc1ccc(NC(=O)Cn2c(=O)n(-c3ccccc3)c(=O)c3ccc(C(=O)NCc4ccc5c(c4)OCO5)cc32)cc1,inactive
15,Cc1ccc(CNS(=O)(=O)c2ccc3c(c2)CN(C(=O)c2cccnc2)CC3)o1,inactive
16,CCOC(=O)OC(C)OC(=O)c1csc(-n2[nH]c(-c3ccc(F)c(F)c3)cc2=O)n1 (stereo not given),inactive
17,Cc1cc(=O)n2[nH]c(NC(=O)c3ccccc3C)nc2n1,inactive
18,CC(=O)c1cc2c(cc1NC(=O)c1cnn(-c3ccc(F)cc3F)c1)OCO2,inactive
19,N#CC1CCN(c2nc(Br)cs2)CC1,inactive
20,O=C(Nc1ccn[nH]1)c1ccn(-c2cccc(F)c2)n1,inactive
